According to PubChem BioAssay (NCI):
This is part of a sample that, as a whole, favours compounds with a hit. Of some 83,000 tested, about 20% had one in any assay.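 Plates (96-well) were seeded with cells, treated with compound at one concentration, and incubated for 48 hours before percent growth was determined.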

Assays:
Assay in all cases: NCI-60 one-dose screen, 48 h (100 = growth as untreated, 0 = no growth, -100 = all killed)
Details in all cases: 10 µM unless noted; active = growth percent below 10; inactive = the rest
SK-MEL-2 melanoma = test system: SK-MEL-2 melanoma
EKVX NSCLC = test system: EKVX NSCLC
SN12C renal = test system: SN12C renal
UO-31 renal = test system: UO-31 renal
TK-10 renal = test system: TK-10 renal
A498 renal = test system: A498 renal
CCRF-CEM leukemia = test system: CCRF-CEM leukemia
MOLT-4 leukemia = test system: MOLT-4 leukemia
SR leukemia = test system: SR leukemia
RPMI-8226 leukemia = test system: RPMI-8226 leukemia
OVCAR-8 ovarian = test system: OVCAR-8 ovarian
OVCAR-5 ovarian = test system: OVCAR-5 ovarian
OVCAR-4 ovarian = test system: OVCAR-4 ovarian
SK-OV-3 ovarian = test system: SK-OV-3 ovarian
IGROV1 ovarian = test system: IGROV1 ovarian
OVCAR-3 ovarian = test system: OVCAR-3 ovarian
HS 578T breast = test system: HS 578T breast
NCI/ADR-RES ovarian = test system: NCI/ADR-RES ovarian

Measured: growth

Nc1c(C(=O)O)[nH]c(=O)[nH]c1=O
inactive: SK-MEL-2 melanoma 99.5% | EKVX NSCLC 105% | SN12C renal 98.3% | UO-31 renal 94.2% | TK-10 renal 103% | A498 renal 106% | CCRF-CEM leukemia 90.3% | MOLT-4 leukemia 96.2% | SR leukemia 90.2% | RPMI-8226 leukemia 99.9% | OVCAR-8 ovarian 108% | OVCAR-5 ovarian 105% | OVCAR-4 ovarian 111% | SK-OV-3 ovarian 102% | IGROV1 ovarian 112% | OVCAR-3 ovarian 105% | HS 578T breast 102% | NCI/ADR-RES ovarian 108%

CCCC(C)(C)COC(=O)c1cccc(N)c1
inactive: SK-MEL-2 melanoma 88% | EKVX NSCLC 101% | SN12C renal 98.4% | UO-31 renal 69.2% | TK-10 renal 84.5% | A498 renal 88.6% | CCRF-CEM leukemia 88.5% | MOLT-4 leukemia 56% | SR leukemia 92.8% | RPMI-8226 leukemia 108% | OVCAR-8 ovarian 84.2% | OVCAR-5 ovarian 114% | OVCAR-4 ovarian 117% | SK-OV-3 ovarian 94.1% | IGROV1 ovarian 103% | OVCAR-3 ovarian 102% | HS 578T breast 99.3% | NCI/ADR-RES ovarian 102%

COc1cc(-c2nc(N)n(CC(=O)Nc3ccc(/C(C)=N\O)cc3)n2)cc(OC)c1OC
inactive: SK-MEL-2 melanoma 92.1% | EKVX NSCLC 106% | SN12C renal 96% | UO-31 renal 79.5% | TK-10 renal 90.9% | A498 renal 89.8% | CCRF-CEM leukemia 84.5% | MOLT-4 leukemia 91.6% | SR leukemia 83% | RPMI-8226 leukemia 94.3% | OVCAR-8 ovarian 74.3% | OVCAR-5 ovarian 114% | OVCAR-4 ovarian 112% | SK-OV-3 ovarian 87.9% | IGROV1 ovarian 96.8% | OVCAR-3 ovarian 106% | HS 578T breast 82.1% | NCI/ADR-RES ovarian 105%

C=C1C(=O)O[C@H]2[C@H]1CC/C(COC(=O)n1ccnc1C)=C\CC[C@@]1(C)O[C@@H]21
inactive: SK-MEL-2 melanoma 86.8% | EKVX NSCLC 98.4% | SN12C renal 103% | UO-31 renal 83.1% | TK-10 renal 94.3% | A498 renal 105% | CCRF-CEM leukemia 70.4% | MOLT-4 leukemia 79.8% | SR leukemia 86.6% | RPMI-8226 leukemia 100% | OVCAR-8 ovarian 91.4% | OVCAR-5 ovarian 101% | OVCAR-4 ovarian 99.3% | SK-OV-3 ovarian 85.4% | IGROV1 ovarian 97.7% | OVCAR-3 ovarian 73.7% | HS 578T breast 98% | NCI/ADR-RES ovarian 96.3%

O=C1CCC(=O)N1C1CCCCC1
inactive: SK-MEL-2 melanoma 103% | EKVX NSCLC 98.4% | SN12C renal 100% | UO-31 renal 84.3% | TK-10 renal 105% | A498 renal 97.1% | CCRF-CEM leukemia 108% | MOLT-4 leukemia 95.7% | SR leukemia 96.4% | RPMI-8226 leukemia 109% | OVCAR-8 ovarian 112% | OVCAR-5 ovarian 109% | OVCAR-4 ovarian 104% | SK-OV-3 ovarian 103% | IGROV1 ovarian 91.9% | OVCAR-3 ovarian 102% | HS 578T breast 97.5% | NCI/ADR-RES ovarian 102%

Cc1ccc(NC(=O)CN2CCOCC2)cc1Cl
inactive: SK-MEL-2 melanoma 95.1% | EKVX NSCLC 93.2% | SN12C renal 93.1% | UO-31 renal 90.4% | TK-10 renal 95.6% | A498 renal 61.3% | CCRF-CEM leukemia 78.9% | MOLT-4 leukemia 90.2% | SR leukemia 82.3% | RPMI-8226 leukemia 93.3% | OVCAR-8 ovarian 92% | OVCAR-5 ovarian 99.9% | OVCAR-4 ovarian 94.7% | SK-OV-3 ovarian 90.1% | IGROV1 ovarian 107% | OVCAR-3 ovarian 104% | HS 578T breast 98.7% | NCI/ADR-RES ovarian 103%

CCCCOc1c(N)cc(Cl)cc1C(=O)OCCN(CC)CC
inactive: SK-MEL-2 melanoma 90.9% | EKVX NSCLC 104% | SN12C renal 97% | UO-31 renal 82.3% | TK-10 renal 94.3% | A498 renal 80.1% | CCRF-CEM leukemia 72.6% | MOLT-4 leukemia 58.4% | SR leukemia 79.5% | RPMI-8226 leukemia 100% | OVCAR-8 ovarian 90.8% | OVCAR-5 ovarian 113% | OVCAR-4 ovarian 118% | SK-OV-3 ovarian 94.5% | IGROV1 ovarian 107% | HS 578T breast 99.7% | NCI/ADR-RES ovarian 107%

CC(C)(c1ccc(OCC(O)CNCc2ccco2)cc1)c1ccc(OCC(O)CNCc2ccco2)cc1 (stereo not given)
inactive: SK-MEL-2 melanoma 94.4% | EKVX NSCLC 92.1% | SN12C renal 87.6% | UO-31 renal 66.3% | TK-10 renal 93.1% | A498 renal 68.9% | CCRF-CEM leukemia 72.9% | MOLT-4 leukemia 67.1% | SR leukemia 31.5% | RPMI-8226 leukemia 64.8% | OVCAR-8 ovarian 92.3% | OVCAR-5 ovarian 101% | OVCAR-4 ovarian 96% | SK-OV-3 ovarian 105% | IGROV1 ovarian 86.3% | OVCAR-3 ovarian 83% | HS 578T breast 75.7% | NCI/ADR-RES ovarian 93.2%

O=c1cc(Cl)[nH]c(=O)[nH]1
inactive: SK-MEL-2 melanoma 91.8% | EKVX NSCLC 104% | SN12C renal 107% | UO-31 renal 96.4% | TK-10 renal 98.1% | A498 renal 100% | CCRF-CEM leukemia 111% | MOLT-4 leukemia 88.5% | SR leukemia 111% | RPMI-8226 leukemia 98.6% | OVCAR-8 ovarian 104% | OVCAR-5 ovarian 105% | OVCAR-4 ovarian 109% | SK-OV-3 ovarian 85.2% | IGROV1 ovarian 109% | HS 578T breast 103% | NCI/ADR-RES ovarian 105%
